The source of these data is the supplement of paper PMC6522484.

± gives the standard deviation of the averaged measurements.

For the experiment, the system named is DLD1. Nature of the experiment: TCF/Wnt firefly luciferase reporter signal relative to plate median (fraction of plate median); higher = higher Wnt reporter signal. The conditions noted are these: 5 µM; treatment time 24 h; reporter: 7TFP. The method, boiled down:
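On parallel plates, a Tecan F500 reader recorded either firefly luciferase or CellTiterGlo luminescence. The plates held colorectal cancer cells stably transduced with lentiviral TCF/Wnt firefly luciferase reporters (7TFP or TCF4/Wnt), seeded in 384-well format and treated 24 h later with library compounds at a final 5 µM for 24 h. Per-well signals were normalised to the plate median (webcellHTS2, additive, no log transformation), and two independent replicates were averaged.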
Turning to `CN1CCC(=C2c3ccccc3Sc3ccccc32)CC1`, the “TCF/Wnt firefly luciferase reporter signal” value worked out at 0.874 ± 0.026.
Turning to `CC(C)c1c(O)c(-c2cc3c(c(C(C)C)c2O)CCC2C(C)(C)CCC[C@]32C)cc2c1CCC1C(C)(C)CCC[C@]21C` (stereo not given in full), the “TCF/Wnt firefly luciferase reporter signal” value was determined as 1.26 ± 0.26.
With `CC(C)CCC[C@@H](C)[C@H]1CC[C@H]2[C@@H]3CC=C4C[C@@H](O)CC[C@]4(C)[C@H]3CC[C@]12C`, the “TCF/Wnt firefly luciferase reporter signal” value worked out at 1.05 ± 0.081.
With `O=c1occ(C(O)CO)c2cccc(O)c12` (stereo not given) [Oospoglycol], the “TCF/Wnt firefly luciferase reporter signal” value was determined as 1.1 ± 0.11.
For the molecule `O=C(NC(Cc1cc(=O)[nH]c2ccccc12)C(=O)O)c1ccc(Cl)cc1` (stereo not given), the “TCF/Wnt firefly luciferase reporter signal” value was determined as 0.909 ± 0.064.
The same measure for `NC[C@@H]1O[C@@H](O[C@H]2[C@H](O)[C@@H](O[C@H]3O[C@H](CO)[C@@H](O)[C@H](N)[C@H]3O)[C@H](N)C[C@@H]2N)[C@@H](O)[C@H](O)[C@H]1O`: 1.02 ± 0.035.
The result for `O=C1C=C2CC3(O)COc4c(ccc(O)c4O)C3=C2C=C1O` (stereo not given) reads 0.943 ± 0.081; that for `CC[C@H](CC[C@@H](C)[C@H]1CC[C@H]2[C@@H]3CC=C4C[C@@H](O)CC[C@]4(C)[C@H]3CC[C@]12C)C(C)C` [beta-SITOSTEROL], 0.872 ± 0.0028; that for `CCCCCC(=O)O[C@]1(C(C)=O)CC[C@H]2[C@@H]3CCC4=CC(=O)CC[C@]4(C)[C@H]3CC[C@@]21C`, 0.979 ± 0.087.
Turning to `CCCCC/C=C/CCC(=O)N[C@H]1[C@H](Oc2c3cc4cc2Oc2ccc(cc2Cl)[C@@H](O[C@@H]2O[C@H](CO)[C@@H](O)[C@H](O)[C@H]2NC(C)=O)[C@@H]2NC(=O)[C@H](NC(=O)[C@@H]4NC(=O)[C@H]4NC(=O)C(Cc5ccc(c(Cl)c5)O3)NC(=O)[C@H](N)c3ccc(O)c(c3)Oc3cc(O)cc4c3)c3ccc(O)c(c3)-c3c(OC4O[C@H](CO)[C@@H](O)[C@H](O)[C@@H]4O)cc(O)cc3[C@@H](C(=O)O)NC2=O)O[C@H](CO)[C@@H](O)[C@@H]1O` (stereo not given in full) [TEICOPLANIN [A(2-1) shown]], the “TCF/Wnt firefly luciferase reporter signal” value worked out at 0.971 ± 0.0071.
For the molecule `CN(C)c1ccc(C(=C2C=CC(=[N+](C)C)C=C2)c2ccc(N(C)C)cc2)cc1`, the “TCF/Wnt firefly luciferase reporter signal” value was found to be 0.529 ± 0.091.
`CC1CC2C3CCC4=CC(=O)C=CC4(C)C3(F)C(O)CC2(C)C1C(=O)CO` (stereo not given): the “TCF/Wnt firefly luciferase reporter signal” value amounted to 1.05.
On to `NNCCc1ccccc1`, for which the “TCF/Wnt firefly luciferase reporter signal” value was found to be 1.26 ± 0.2.
The result for `CCOC(=O)[N-]c1c[n+](N2CCOCC2)no1` reads 0.984 ± 0.037; that for `COC(=O)c1c(C)cc(O)cc1O`, 1.15 ± 0.014.
The same measure for `CC(=O)O[C@@H]1CC2C(C)(C)[C@H](O)CC[C@]2(C)C2CC[C@@]3(C)[C@H](c4ccoc4)OC(=O)C4OC43[C@@]21C` (stereo partly drawn) [alpha-DIHYDROGEDUNOL]: 1.02 ± 0.18; for `CCOC(=O)[C@@](C)(N)Cc1ccc(O)c(O)c1`: 1.1 ± 0.12; for `CC(C)CCCC(C)C1CCC2C3=CCC4CC(O)CCC4(C)C3CCC21C` (stereo not given): 0.891 ± 0.083.
Turning to `NC(=O)NCCC[C@H](N)C(=O)O`, the “TCF/Wnt firefly luciferase reporter signal” value is 0.944 ± 0.043.
Turning to `CCCC(=O)Nc1ccc(OCC(O)CNC(C)C)c(C(C)=O)c1` (stereo not given), the “TCF/Wnt firefly luciferase reporter signal” value is 0.957 ± 0.12.
As for `CC(=O)C1=C(O)C=C2Oc3c(C(C)=O)c(O)c(C)c(O)c3C2(C)C1=O` (stereo in doubt), the “TCF/Wnt firefly luciferase reporter signal” value is 1.2 ± 0.13.
As to `CCc1c(O)cc(C(C)CC)oc1=O` (stereo not given) [Germicidin], the “TCF/Wnt firefly luciferase reporter signal” value was found to be 0.946 ± 0.16.
With `CS(=O)(=O)CCCCN=C=S`, the “TCF/Wnt firefly luciferase reporter signal” value was found to be 0.83 ± 0.067.
As for `COc1c(N2C[C@@H]3CCCN[C@@H]3C2)c(F)cc2c(=O)c(C(=O)O)cn(C3CC3)c12`, the “TCF/Wnt firefly luciferase reporter signal” value was found to be 1.1 ± 0.042.
Take `COc1cc2c(cc1OC)-c1c(oc3cc(O)cc(O)c3c1=O)CO2`: the “TCF/Wnt firefly luciferase reporter signal” value is 1.22 ± 0.05.
As for `Cn1c(=O)[nH]c(=O)c2[nH]cnc21`, the “TCF/Wnt firefly luciferase reporter signal” value was found to be 1.09 ± 0.17.
`NC(=O)NO`: the “TCF/Wnt firefly luciferase reporter signal” value turned out to be 1.03 ± 0.11.
As to `C[C@H]1COc2c(N3CCN(C)CC3)c(F)cc3c(=O)c(C(=O)O)cn1c23`, the “TCF/Wnt firefly luciferase reporter signal” value was 0.996 ± 0.049.
Take `CCN(CCCc1ccccc1)CCCc1ccccc1`: the “TCF/Wnt firefly luciferase reporter signal” value is 1 ± 0.036.
For `OC[C@H]1O[C@@](CO)(O[C@H]2O[C@H](CO)[C@@H](O)[C@H](O)[C@H]2O)[C@@H](O[C@H]2O[C@H](CO)[C@@H](O)[C@H](O)[C@H]2O)[C@@H]1O`, the “TCF/Wnt firefly luciferase reporter signal” value is 0.9905 ± 0.0078.
The result for `C[C@@H]1C[C@H]2[C@@H]3CCC4=CC(=O)C=C[C@]4(C)[C@@]3(F)[C@@H](O)C[C@]2(C)[C@@]1(O)C(=O)COP(=O)(O)O` reads 0.954 ± 0.065; that for `CC(=O)O[C@]1(C(C)=O)CC[C@H]2[C@@H]3C=C(C)C4=CC(=O)CC[C@]4(C)[C@H]3CC[C@@]21C`, 1.03 ± 0.086; that for `CC(=O)O[C@@H]1CC2C(C)(C)[C@H](O)C[C@H](O)[C@@]2(C)C2CC[C@]3(C)C(=CC(=O)O[C@@H]3c3ccoc3)[C@]21C` (stereo not given in full), 1.07 ± 0.099.
For `CN(C)c1ccc(O)c2c1C[C@H]1C[C@H]3[C@H](N(C)C)C(O)=C(C(N)=O)C(=O)[C@@]3(O)C(O)=C1C2=O`, the “TCF/Wnt firefly luciferase reporter signal” value amounted to 1.05 ± 0.042.
On to `Cc1cc(/C=C/c2ccc3cc(N(C)C)ccc3[n+]2C)c(C)n1-c1ccccc1`, for which the “TCF/Wnt firefly luciferase reporter signal” value was 0.774 ± 0.1.
